Legend:
Assay in all cases: log2 ratio of Biotin-Ahx-Ub-VS probe labelling (fragment/DMSO); higher = less target engagement (more negative = stronger competition), active = hit call of the paper (q ≤ 0.05, log2 ratio ≤ -1)
Conditions in all cases: compound concentration: 200 uM; treatment time: 3 h
USP34 = USP34 (UniProt Q70CQ2)
In short: (§1)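 HEK293T lysate, 495 µg per sample in Tris/CHAPS/IGEPAL buffer with protease inhibitors, was treated in triplicate with fragment at 200 µM or vehicle for 3 h and then with Biotin-Ahx-Ub-VS at 0.5 µM final for 1 h. Labelled DUBs were NeutrAvidin-enriched, digested with LysC and trypsin, and run by diaPASEF LC-MS/MS. Spectronaut label-free quantities were global-median-normalised, and values are average log2 fragment/vehicle ratios by unpaired t-test on proteins with ≥2 unique peptides.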

USP36 = molecular target: T1, USP36 (UniProt Q9P275)
T1 sequence (whole entry): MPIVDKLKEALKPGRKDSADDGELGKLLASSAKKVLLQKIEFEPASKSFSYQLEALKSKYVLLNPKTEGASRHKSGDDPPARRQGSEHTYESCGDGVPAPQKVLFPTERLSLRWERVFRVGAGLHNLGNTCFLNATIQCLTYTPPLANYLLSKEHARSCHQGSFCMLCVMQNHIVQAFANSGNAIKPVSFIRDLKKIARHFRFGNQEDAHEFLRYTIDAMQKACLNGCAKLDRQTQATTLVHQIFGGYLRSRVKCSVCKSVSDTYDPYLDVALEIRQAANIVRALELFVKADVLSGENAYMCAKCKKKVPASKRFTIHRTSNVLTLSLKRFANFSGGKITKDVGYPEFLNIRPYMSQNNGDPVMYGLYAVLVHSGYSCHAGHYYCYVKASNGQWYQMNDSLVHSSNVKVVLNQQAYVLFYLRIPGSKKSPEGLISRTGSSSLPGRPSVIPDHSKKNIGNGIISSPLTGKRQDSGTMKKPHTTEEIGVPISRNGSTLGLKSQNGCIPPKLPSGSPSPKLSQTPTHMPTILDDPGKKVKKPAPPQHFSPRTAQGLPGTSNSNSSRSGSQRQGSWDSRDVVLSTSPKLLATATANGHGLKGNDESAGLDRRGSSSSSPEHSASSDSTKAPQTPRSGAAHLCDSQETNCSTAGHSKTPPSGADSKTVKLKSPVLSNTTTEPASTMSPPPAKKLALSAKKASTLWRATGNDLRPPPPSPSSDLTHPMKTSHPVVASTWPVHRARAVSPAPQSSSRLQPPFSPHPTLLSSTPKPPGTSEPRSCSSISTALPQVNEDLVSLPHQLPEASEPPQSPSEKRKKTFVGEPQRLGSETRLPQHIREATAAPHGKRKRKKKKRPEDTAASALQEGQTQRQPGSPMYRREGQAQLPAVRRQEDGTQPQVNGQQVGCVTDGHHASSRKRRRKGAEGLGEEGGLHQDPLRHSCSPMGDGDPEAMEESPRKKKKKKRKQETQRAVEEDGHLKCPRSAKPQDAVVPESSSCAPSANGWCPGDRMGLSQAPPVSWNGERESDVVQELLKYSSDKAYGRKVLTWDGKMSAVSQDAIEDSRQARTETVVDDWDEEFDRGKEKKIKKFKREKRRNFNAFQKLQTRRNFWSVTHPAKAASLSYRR
In short: as §1

USP38 = molecular target: T2, USP38 (UniProt Q8NB14)
T2 sequence (whole entry): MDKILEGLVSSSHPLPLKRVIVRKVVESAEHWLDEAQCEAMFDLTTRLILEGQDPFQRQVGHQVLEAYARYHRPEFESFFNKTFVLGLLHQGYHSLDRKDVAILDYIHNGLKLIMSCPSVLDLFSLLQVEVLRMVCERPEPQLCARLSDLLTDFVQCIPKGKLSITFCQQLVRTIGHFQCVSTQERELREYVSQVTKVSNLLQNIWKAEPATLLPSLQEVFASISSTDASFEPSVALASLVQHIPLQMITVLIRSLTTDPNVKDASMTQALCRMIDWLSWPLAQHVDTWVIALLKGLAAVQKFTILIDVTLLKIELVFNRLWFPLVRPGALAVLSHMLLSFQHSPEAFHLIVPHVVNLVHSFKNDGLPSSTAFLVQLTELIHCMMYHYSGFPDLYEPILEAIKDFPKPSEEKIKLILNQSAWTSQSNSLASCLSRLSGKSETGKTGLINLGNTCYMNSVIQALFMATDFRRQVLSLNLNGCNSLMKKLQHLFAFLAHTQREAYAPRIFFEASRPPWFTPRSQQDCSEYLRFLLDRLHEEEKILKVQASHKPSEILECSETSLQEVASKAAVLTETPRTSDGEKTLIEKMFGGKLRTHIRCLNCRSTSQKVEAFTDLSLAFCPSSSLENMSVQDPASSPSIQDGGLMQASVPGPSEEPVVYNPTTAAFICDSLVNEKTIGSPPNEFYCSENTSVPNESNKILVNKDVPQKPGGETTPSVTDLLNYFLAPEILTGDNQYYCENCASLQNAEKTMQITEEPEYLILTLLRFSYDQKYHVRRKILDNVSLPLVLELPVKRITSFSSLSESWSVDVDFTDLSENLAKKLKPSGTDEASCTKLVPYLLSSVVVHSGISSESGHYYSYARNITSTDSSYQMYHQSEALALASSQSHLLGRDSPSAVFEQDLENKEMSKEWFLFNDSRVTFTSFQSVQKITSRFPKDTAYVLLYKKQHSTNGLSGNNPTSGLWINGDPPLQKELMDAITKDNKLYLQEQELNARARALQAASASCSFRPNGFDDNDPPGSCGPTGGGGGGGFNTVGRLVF
In short: as §1

USP39 = molecular target: T3, USP39 (UniProt Q53GS9)
T3 sequence (whole entry): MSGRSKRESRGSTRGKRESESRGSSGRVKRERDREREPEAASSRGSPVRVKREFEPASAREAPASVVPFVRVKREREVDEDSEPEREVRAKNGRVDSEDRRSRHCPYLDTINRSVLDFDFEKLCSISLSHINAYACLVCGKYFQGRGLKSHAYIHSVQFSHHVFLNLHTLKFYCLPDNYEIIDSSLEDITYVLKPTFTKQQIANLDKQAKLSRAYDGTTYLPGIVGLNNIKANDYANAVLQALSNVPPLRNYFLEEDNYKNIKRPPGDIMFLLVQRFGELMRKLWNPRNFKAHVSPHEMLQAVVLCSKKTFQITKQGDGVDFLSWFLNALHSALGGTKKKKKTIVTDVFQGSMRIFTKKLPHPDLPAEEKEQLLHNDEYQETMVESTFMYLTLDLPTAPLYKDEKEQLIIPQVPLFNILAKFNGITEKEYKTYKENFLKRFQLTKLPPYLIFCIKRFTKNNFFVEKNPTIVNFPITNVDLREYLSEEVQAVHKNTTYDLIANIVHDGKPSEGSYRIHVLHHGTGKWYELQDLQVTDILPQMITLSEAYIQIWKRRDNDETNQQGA
In short: as §1

USP4 = molecular target: T4, USP4 (UniProt Q13107)
T4 sequence (whole entry): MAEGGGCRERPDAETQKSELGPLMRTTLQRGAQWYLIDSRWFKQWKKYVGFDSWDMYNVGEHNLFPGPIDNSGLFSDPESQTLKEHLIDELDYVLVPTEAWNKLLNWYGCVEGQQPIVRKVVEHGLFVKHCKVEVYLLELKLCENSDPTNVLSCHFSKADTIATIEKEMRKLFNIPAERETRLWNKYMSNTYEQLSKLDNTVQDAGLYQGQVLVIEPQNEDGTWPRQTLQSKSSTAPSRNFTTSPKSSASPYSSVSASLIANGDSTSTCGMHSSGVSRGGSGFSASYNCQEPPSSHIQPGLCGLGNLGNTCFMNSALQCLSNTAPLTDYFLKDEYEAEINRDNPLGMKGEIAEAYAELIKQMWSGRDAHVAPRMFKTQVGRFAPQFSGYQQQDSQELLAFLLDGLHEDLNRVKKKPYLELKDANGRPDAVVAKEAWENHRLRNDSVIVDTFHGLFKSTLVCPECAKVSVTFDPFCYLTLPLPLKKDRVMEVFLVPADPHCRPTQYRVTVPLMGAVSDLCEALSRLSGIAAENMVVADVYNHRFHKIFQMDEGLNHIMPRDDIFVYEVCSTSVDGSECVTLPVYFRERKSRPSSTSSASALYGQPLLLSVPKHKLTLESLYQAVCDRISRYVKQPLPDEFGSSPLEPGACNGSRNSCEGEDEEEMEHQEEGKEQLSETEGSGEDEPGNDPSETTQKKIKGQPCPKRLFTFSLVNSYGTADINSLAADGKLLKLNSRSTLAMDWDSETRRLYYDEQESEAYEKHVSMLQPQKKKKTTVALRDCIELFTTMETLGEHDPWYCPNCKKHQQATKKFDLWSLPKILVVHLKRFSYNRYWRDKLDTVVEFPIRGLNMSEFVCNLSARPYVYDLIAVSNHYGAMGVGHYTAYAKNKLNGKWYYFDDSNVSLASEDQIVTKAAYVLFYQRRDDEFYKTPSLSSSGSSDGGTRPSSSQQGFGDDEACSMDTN
In short: as §1

Measured: log2 ratio of Biotin-Ahx-Ub-VS probe labelling

Sequence of USP34 (Q70CQ2 whole entry, the tested form may be a part): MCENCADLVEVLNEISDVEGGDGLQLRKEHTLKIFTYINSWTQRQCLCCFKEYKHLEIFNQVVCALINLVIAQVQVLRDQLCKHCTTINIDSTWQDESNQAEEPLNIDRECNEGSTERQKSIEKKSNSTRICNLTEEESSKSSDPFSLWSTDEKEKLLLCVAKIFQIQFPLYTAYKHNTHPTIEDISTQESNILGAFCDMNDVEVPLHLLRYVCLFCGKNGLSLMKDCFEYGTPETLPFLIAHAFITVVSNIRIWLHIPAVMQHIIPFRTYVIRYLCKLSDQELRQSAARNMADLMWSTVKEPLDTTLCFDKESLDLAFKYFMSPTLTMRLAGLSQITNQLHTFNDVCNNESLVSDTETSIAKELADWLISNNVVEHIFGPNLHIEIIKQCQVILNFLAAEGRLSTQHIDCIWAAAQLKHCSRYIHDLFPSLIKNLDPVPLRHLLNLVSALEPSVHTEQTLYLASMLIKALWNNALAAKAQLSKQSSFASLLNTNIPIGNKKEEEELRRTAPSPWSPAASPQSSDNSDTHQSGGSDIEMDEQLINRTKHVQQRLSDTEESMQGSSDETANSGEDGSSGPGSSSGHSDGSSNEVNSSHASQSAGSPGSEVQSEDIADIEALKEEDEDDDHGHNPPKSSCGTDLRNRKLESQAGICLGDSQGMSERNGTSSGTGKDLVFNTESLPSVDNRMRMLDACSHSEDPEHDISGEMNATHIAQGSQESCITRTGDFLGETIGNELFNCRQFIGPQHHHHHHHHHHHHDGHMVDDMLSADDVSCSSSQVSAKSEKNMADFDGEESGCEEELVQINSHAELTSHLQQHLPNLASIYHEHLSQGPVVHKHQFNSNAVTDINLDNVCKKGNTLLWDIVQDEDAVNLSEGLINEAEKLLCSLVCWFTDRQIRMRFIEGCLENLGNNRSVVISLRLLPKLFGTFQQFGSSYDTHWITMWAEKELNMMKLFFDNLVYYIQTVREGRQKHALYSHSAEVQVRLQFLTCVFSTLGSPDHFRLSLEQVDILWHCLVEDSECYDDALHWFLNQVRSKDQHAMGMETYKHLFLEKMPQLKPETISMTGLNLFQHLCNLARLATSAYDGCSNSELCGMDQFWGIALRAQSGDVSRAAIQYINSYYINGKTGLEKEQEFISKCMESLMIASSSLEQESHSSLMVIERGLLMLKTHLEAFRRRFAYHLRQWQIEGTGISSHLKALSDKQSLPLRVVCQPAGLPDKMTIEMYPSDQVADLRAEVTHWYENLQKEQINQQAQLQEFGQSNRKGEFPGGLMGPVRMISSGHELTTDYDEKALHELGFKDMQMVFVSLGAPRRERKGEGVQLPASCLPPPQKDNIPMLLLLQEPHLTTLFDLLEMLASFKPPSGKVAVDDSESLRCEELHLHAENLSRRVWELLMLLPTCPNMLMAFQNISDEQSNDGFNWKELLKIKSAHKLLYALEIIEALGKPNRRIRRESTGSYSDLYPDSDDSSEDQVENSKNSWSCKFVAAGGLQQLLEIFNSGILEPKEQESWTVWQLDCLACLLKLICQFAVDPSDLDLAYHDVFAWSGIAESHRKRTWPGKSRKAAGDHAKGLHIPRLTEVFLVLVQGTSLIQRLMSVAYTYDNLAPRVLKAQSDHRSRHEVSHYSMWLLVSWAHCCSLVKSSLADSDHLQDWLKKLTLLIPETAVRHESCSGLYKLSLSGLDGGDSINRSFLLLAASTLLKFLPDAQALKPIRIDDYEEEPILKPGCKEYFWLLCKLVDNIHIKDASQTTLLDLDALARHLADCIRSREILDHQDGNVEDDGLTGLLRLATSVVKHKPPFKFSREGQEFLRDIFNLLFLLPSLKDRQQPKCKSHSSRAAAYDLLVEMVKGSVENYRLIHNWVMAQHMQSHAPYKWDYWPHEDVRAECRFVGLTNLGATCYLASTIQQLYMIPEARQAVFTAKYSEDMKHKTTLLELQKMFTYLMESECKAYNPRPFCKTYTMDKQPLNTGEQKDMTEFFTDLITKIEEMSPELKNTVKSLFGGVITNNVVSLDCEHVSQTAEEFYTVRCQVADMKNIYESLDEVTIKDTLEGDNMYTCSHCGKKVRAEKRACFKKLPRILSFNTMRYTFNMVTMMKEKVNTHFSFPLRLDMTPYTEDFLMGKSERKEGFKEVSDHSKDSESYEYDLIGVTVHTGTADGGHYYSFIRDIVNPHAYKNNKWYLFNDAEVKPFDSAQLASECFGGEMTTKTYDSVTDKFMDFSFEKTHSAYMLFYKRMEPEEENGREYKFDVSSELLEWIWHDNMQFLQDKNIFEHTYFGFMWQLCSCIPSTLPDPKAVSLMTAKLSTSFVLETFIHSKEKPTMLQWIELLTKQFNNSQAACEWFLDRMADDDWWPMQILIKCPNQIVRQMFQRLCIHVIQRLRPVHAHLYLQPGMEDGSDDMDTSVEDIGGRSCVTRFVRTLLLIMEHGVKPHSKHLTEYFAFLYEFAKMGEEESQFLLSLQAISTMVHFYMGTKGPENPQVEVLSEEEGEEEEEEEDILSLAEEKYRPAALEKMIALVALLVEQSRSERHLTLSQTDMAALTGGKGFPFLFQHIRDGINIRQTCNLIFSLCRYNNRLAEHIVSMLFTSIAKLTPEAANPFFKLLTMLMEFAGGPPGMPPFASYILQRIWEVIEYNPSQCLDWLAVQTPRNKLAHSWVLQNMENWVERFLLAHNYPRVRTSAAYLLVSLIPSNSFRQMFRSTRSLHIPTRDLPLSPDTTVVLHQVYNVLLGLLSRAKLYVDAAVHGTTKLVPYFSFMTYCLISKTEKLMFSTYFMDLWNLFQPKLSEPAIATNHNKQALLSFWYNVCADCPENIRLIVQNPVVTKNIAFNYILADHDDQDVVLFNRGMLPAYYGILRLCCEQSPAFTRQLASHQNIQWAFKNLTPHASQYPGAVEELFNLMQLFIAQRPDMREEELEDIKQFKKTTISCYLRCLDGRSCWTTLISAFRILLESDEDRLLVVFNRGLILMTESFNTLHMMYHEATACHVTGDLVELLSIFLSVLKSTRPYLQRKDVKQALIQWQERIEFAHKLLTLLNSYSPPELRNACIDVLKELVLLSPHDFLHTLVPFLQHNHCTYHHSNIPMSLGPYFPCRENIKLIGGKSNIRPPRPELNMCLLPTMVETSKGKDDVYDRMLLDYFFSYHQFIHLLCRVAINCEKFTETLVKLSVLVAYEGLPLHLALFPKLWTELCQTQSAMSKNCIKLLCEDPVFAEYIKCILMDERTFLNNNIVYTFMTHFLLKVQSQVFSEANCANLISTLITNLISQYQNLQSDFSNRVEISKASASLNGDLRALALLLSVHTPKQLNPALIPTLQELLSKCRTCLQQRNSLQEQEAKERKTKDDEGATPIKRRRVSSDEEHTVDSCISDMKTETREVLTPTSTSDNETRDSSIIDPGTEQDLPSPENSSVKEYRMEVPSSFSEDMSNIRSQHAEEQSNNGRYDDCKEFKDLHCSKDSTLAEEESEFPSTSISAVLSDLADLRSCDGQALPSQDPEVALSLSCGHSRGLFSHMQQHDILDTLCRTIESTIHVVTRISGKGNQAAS

COc1ccc(-c2csc(NC(=O)CCl)n2)cc1
inactive: USP34 -0.405 | USP36 -0.137 | USP38 -0.188 | USP39 0.0959 | USP4 -0.299

— the supplement of paper PMC11732987, “Enantioselective OTUD7B fragment discovery through chemoproteomics screening and high-throughput optimisation” (Communications Chemistry, 2025)
